The values below come from the supplement of paper PMC7411640.

Where a name gives a salt, the structure may show the parent alone.

One experiment relates to MDA-MB-468. Put plainly: phospho-S6 immunofluorescence (DAPI-normalised), per-plate z-score; higher = higher phospho-S6 signal (less pathway suppression). The conditions noted are these: co-treatment: lapatinib 1 uM; 24 h. The method, then:
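GPCR-targeted compound library (MedChemExpress HY-L006) tested on MDA-MB-468 PTEN-null TNBC cells in 384-well plates at 0.1, 1 or 10 uM, combined with vehicle, GDC0941 450 nM or lapatinib 1 uM, for 24 h. Phospho-S6 (S240/244) immunofluorescence normalised to DAPI and expressed as a per-plate z-score; values are the mean of biological triplicates.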
`Nc1nc(-c2nn(Cc3ccccc3F)c3ncccc23)ncc1C1CC1` (compound 10 µM): the “phospho-S6 immunofluorescence (z-score)” value was 2.78.
With `CN1CCC(=C2c3ccccc3CCn3c(C=O)cnc32)CC1` [Alcaftadine] (compound 10 µM), the “phospho-S6 immunofluorescence (z-score)” value turned out to be 1.09.
Same read-out and setting: as for `CCOC(=O)N[C@@H]1CC[C@@H]2[C@@H](C1)C[C@H]1C(=O)O[C@H](C)[C@H]1[C@H]2/C=C/c1ccc(-c2cccc(F)c2)cn1` [Vorapaxar] (compound 10 µM), the figure is -11.6; as for `CC(C)=CCC/C(C)=C/CC/C(C)=C/CSc1ccccc1C(=O)O` [Salirasib] (compound 10 µM), 0.86; as for `CCCCC[C@H](O)/C=C/[C@H]1[C@H](O)CC(=O)[C@@H]1CCCCCCC(=O)O` [Prostaglandin E1] (compound 10 µM), 1.48.
Turning to `CCCCCCOc1nsnc1C1=CCCN(C)C1` [Xanomeline (oxalate)] (compound 10 µM), the “phospho-S6 immunofluorescence (z-score)” value is -0.5.
As for `COc1cc2nc(N3CCN(C(=O)c4ccco4)CC3)nc(N)c2cc1OC` [Prazosin (hydrochloride)] (compound 10 µM), the “phospho-S6 immunofluorescence (z-score)” value is 0.54.
The same measure, in the same setting: as for `Clc1ccc2nsnc2c1NC1=NCCN1` [Tizanidine (hydrochloride)] (compound 10 µM), the figure is -0.07; as for `CC1(C)C(=O)N(CCN2CCC(C(=O)c3ccc(F)cc3)CC2)c2ccccc21` (compound 10 µM), -0.77.
The same measure, in the same setting: as for `OCCOCCN1CCN(C(c2ccccc2)c2ccccc2)CC1` [Decloxizine (dihydrochloride)] (compound 10 µM), the figure is -0.6.

Still in this experiment, the particulars now being: co-treatment: vehicle; 24 h.
With `CN(C)CC[C@@H](c1ccc(Cl)cc1)c1ccccn1` [Dexchlorpheniramine (maleate)] (compound 10 µM), the “phospho-S6 immunofluorescence (z-score)” value is -0.33.
On to `Nc1nc(CC(=O)Nc2ccc(CCNC[C@H](O)c3ccccc3)cc2)cs1` [Mirabegron] (compound 10 µM), for which the “phospho-S6 immunofluorescence (z-score)” value amounted to 0.56.
The same measure, in the same setting: as for `CNC[C@H](O)c1ccc(O)c(O)c1` [L-Epinephrine (Bitartrate)] (compound 10 µM), the figure is -0.23; as for `O=c1cc(C(Cl)(Cl)Cl)oc2ccc(Cl)cc12` (compound 10 µM), 0.44.
`CCn1c(=O)c2c(nc(/C=C/c3ccc(OC)c(OC)c3)n2C)n(CC)c1=O` [Istradefylline] (compound 10 µM): the “phospho-S6 immunofluorescence (z-score)” value was -0.74.
As to `CC[C@H](C)[C@H](NC(=O)[C@H](Cc1ccc(O)cc1)NC(=O)[C@@H]1CCCN1C(=O)[C@@H](NC(=O)[C@@H](N)CCCCN)[C@@H](C)CC)C(=O)N[C@@H](CC(C)C)C(=O)O` [Neuromedin N] (compound 10 µM), the “phospho-S6 immunofluorescence (z-score)” value was -0.38.
Consider `CN(C)CCOC(c1ccccc1)c1ccccc1` [Diphenhydramine (hydrochloride)] (compound 10 µM), for which the “phospho-S6 immunofluorescence (z-score)” value was found to be 0.32.
As for `Nc1nc(N)nc(-c2cc(Cl)ccc2Cl)n1` [Irsogladine] (compound 10 µM), the “phospho-S6 immunofluorescence (z-score)” value is -1.11.
On to `COc1cc2c(cc1OC)CC(=O)N(CCCN(C)C[C@H]1Cc3cc(OC)c(OC)cc31)CC2` [Ivabradine (hydrochloride)] (compound 10 µM), for which the “phospho-S6 immunofluorescence (z-score)” value is -0.38.
On the same count and under the same terms, as for `CC(C)NCC(O)COc1ccc(CCOCC2CC2)cc1` (configuration not stated) [Betaxolol] (compound 10 µM), the figure is -0.54; as for `CC(=O)OCC(=O)[C@@]1(O)[C@H](C)C[C@H]2[C@@H]3CCC4=CC(=O)C=C[C@]4(C)[C@@]3(F)[C@@H](O)C[C@@]21C` [Dexamethasone (acetate)] (compound 10 µM), 1.18.
As to `Cc1nccn1CCC(C(N)=O)(c1ccccc1)c1ccccc1` [Imidafenacin] (compound 10 µM), the “phospho-S6 immunofluorescence (z-score)” value was 0.28.
Regarding `COc1cc2c(NC3CCN(C(C)C)CC3)nc(N3CCC(F)(F)CC3)nc2cc1OCCCN1CCCC1` (compound 10 µM), the “phospho-S6 immunofluorescence (z-score)” value turned out to be 1.97.
With `CN(C)CCSSCCNC(=O)C1CCN(C(=O)CSc2ccc(Cl)cc2)CC1` [6H05 (trifluoroacetate)] (compound 10 µM), the “phospho-S6 immunofluorescence (z-score)” value is -0.23.
As to `CC(=O)Oc1cc(C(C)C)c(OCCN(C)C)cc1C` [Moxisylyte (hydrochloride)] (compound 10 µM), the “phospho-S6 immunofluorescence (z-score)” value was -1.23.
The same measure, in the same setting: as for `Cc1ccc(Sc2ccccc2N2CCNCC2)c(C)c1` [Vortioxetine] (compound 10 µM), the figure is -6.93; as for `CCCN(CCC)CCc1cccc2c1CC(=O)N2` [Ropinirole (hydrochloride)] (compound 10 µM), 1.01.
For `CNCCc1ccccn1` [Betahistine (dihydrochloride)] (compound 10 µM), the “phospho-S6 immunofluorescence (z-score)” value is -0.72.
The same measure, in the same setting: as for `CN(C)CCCN1c2ccccc2Sc2ccccc21` [Promazine (hydrochloride)] (compound 10 µM), the figure is 0.4; as for `CCc1c(C(=O)NCCc2ccc(N3CCCCC3)cc2)[nH]c2ccc(Cl)cc12` (compound 10 µM), 0.27; as for `C[C@@](N)(C(=O)O)c1ccc(C(=O)O)cc1` (compound 10 µM), 0.17.
Consider `Cc1nc(C#Cc2cccnc2)cs1` [MTEP (hydrochloride)] (compound 10 µM), for which the “phospho-S6 immunofluorescence (z-score)” value was -0.75.
Regarding `Cc1ccc(C(=O)Nc2ccc(S(=O)(=O)O)c3cc(S(=O)(=O)O)cc(S(=O)(=O)O)c23)cc1NC(=O)c1cccc(NC(=O)Nc2cccc(C(=O)Nc3cc(C(=O)Nc4ccc(S(=O)(=O)O)c5cc(S(=O)(=O)O)cc(S(=O)(=O)O)c45)ccc3C)c2)c1` [Suramin (sodium salt)] (compound 10 µM), the “phospho-S6 immunofluorescence (z-score)” value is -0.09.
`CC(C)c1noc(N2CCC(COc3ccc(-c4ccc(S(C)(=O)=O)cc4)nc3)CC2)n1` (compound 10 µM): the “phospho-S6 immunofluorescence (z-score)” value was -6.22.
`Cc1c(-c2ccccc2)oc2c(C(=O)OCCN3CCCCC3)cccc2c1=O` [Flavoxate (hydrochloride)] (compound 10 µM): the “phospho-S6 immunofluorescence (z-score)” value stood at 0.07.
As for `CCC(=O)NC[C@@H]1C[C@H]1c1cccc2c1CCO2` [Tasimelteon] (compound 10 µM), the “phospho-S6 immunofluorescence (z-score)” value was 0.27.
With `C#CCOc1ccc2c(c1)c(-c1ccc(C(C)C)cc1)nc(=O)n2C(C)C` [Calcium-Sensing Receptor Antagonists I] (compound 10 µM), the “phospho-S6 immunofluorescence (z-score)” value is -4.18.
Consider `Nc1nc(-c2nn(Cc3ccccc3F)c3ncccc23)ncc1C1CC1` (compound 10 µM), for which the “phospho-S6 immunofluorescence (z-score)” value is -0.52.
As for `CN1CCC(=C2c3ccccc3CCn3c(C=O)cnc32)CC1` [Alcaftadine] (compound 10 µM), the “phospho-S6 immunofluorescence (z-score)” value was -0.66.
Take `CCOC(=O)N[C@@H]1CC[C@@H]2[C@@H](C1)C[C@H]1C(=O)O[C@H](C)[C@H]1[C@H]2/C=C/c1ccc(-c2cccc(F)c2)cn1` [Vorapaxar] (compound 10 µM): the “phospho-S6 immunofluorescence (z-score)” value was -9.84.
Same read-out and setting: as for `CC(C)=CCC/C(C)=C/CC/C(C)=C/CSc1ccccc1C(=O)O` [Salirasib] (compound 10 µM), the figure is -0.02; as for `CCCCC[C@H](O)/C=C/[C@H]1[C@H](O)CC(=O)[C@@H]1CCCCCCC(=O)O` [Prostaglandin E1] (compound 10 µM), -0.27.
On to `CCCCCCOc1nsnc1C1=CCCN(C)C1` [Xanomeline (oxalate)] (compound 10 µM), for which the “phospho-S6 immunofluorescence (z-score)” value worked out at 1.16.
In the case of `COc1cc2nc(N3CCN(C(=O)c4ccco4)CC3)nc(N)c2cc1OC` [Prazosin (hydrochloride)] (compound 10 µM), the “phospho-S6 immunofluorescence (z-score)” value stood at 0.24.
The same measure, in the same setting: as for `Clc1ccc2nsnc2c1NC1=NCCN1` [Tizanidine (hydrochloride)] (compound 10 µM), the figure is 0.54; as for `CC1(C)C(=O)N(CCN2CCC(C(=O)c3ccc(F)cc3)CC2)c2ccccc21` (compound 10 µM), 0.28; as for `OCCOCCN1CCN(C(c2ccccc2)c2ccccc2)CC1` [Decloxizine (dihydrochloride)] (compound 10 µM), -0.19.
